Assay results as given in PubChem BioAssay (NCATS).
“And” between values parts separate entries of the source, which are not always exact repeats. Equal values may be shown once. Results filed as inconclusive are left out. A call without a number means that no potency is given here. The source made the active and inactive calls. Unless noted, calls come from the whole dose curve; as a rule, active = well fitted curve in the direction sought with a large enough effect; inconclusive = small, poorly fitted or top-dose-only effect, or another doubt; inactive = no such curve, though single readings can be large; an effect the other way counts as inactive or inconclusive.

How the values were obtained:
[1] = biological target: Calcium and integrin-binding protein 1 (Homo sapiens) (UniProt Q99828); experiment: Primary qHTS for Identification of Calcium Integrin Binding Protein 1 (CIB1) Competitor (AID 1508620);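 note: GST tagged CIB1 binding a fluorescein labelled alphaIIb integrin peptide tracer; top concentration of the series differs between compounds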
Chain of Calcium and integrin-binding protein 1 (Homo sapiens) (Q99828 whole entry, looked up): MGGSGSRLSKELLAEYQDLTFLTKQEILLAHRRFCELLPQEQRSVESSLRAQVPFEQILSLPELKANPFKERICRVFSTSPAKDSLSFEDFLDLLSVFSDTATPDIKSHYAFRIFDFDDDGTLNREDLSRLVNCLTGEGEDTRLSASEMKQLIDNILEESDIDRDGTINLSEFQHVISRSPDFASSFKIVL
Outline: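 CIB1-GST (1 uM final) and compound incubated 15 min at room temperature before adding FITC-alphaIIb peptide tracer (100 nM final). Competition for binding read by fluorescence polarization (ex 480, em 540) after another 15 min at room temperature.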

[2] = Primary qHTS for small molecule stabilizers of the endoplasmic reticulum resident proteome: Secreted ER Calcium Modulated Protein (SERCaMP) assay (AID 1508630); note: potency is the fitted concentration of half-maximal effect
Outline: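 The SH-SY5Y reporter protocol was run at 3 concentrations up to 38.3 uM (primary) or 11 concentrations (follow-up): 16 h compound, 100 nM thapsigargin for 4 h, then extracellular luciferase luminescence.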

[3] = Primary qHTS for inhibitors of nuclear receptor binding SET domain protein 2 (NSD2) in an isogenic RCH-ACV NSD2 p.E1099K mutant (9B) (AID 1645876); note: nearly all actives have a fitted effect of over 70% in size; note: potency is the fitted concentration of half-maximal effect
[4] = biological target: Cytochrome P450 2C9 (Homo sapiens) (UniProt P11712); experiment: Cytochrome P450 family 2 subfamily C member 9 (CYP2C9) small molecule antagonists: luciferase biochemical (cell-free) qHTS assay (AID 1645842; active = well fitted curve in the direction sought with a large enough effect in the repeat runs; an effect the other way counts as inactive or inconclusive; note: nearly all actives have a fitted effect of over 55% in size; note: potency is the fitted concentration of half-maximal effect)
Chain of Cytochrome P450 2C9 (Homo sapiens) (P11712 whole entry, looked up): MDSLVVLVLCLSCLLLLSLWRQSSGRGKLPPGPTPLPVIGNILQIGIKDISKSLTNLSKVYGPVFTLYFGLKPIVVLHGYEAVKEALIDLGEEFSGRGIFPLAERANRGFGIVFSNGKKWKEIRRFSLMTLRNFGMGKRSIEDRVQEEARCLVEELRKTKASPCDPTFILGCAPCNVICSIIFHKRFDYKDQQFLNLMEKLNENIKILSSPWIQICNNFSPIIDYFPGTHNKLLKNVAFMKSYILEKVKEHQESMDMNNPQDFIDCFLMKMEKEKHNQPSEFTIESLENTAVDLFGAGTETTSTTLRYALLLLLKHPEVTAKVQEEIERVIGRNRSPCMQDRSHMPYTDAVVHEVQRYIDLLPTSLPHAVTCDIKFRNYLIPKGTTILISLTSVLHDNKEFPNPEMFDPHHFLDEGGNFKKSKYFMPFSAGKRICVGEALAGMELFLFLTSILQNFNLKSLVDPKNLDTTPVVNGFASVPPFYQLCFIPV
Outline: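 P450-Glo CYP2C9 system: proluciferin substrate with enzyme in mix containing 0.4% BSA, 10 min at room temperature, then NADPH regeneration solution added and incubated 1 h at 37C. Detection reagent stopped reaction; luminescence read after 20 min as RLU.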

[5] = Primary qHTS for inhibitors of nuclear receptor binding SET domain protein 2 (NSD2) in an RCH-ACV wild type WT cells (2C) (AID 1645877); note: nearly all actives have a fitted effect of over 70% in size; note: potency is the fitted concentration of half-maximal effect
[6] = biological target: Cytochrome P450 3A4 (Homo sapiens) (UniProt P08684); experiment: Cytochrome P450 family 3 subfamily A member 4 (CYP3A4) small molecule antagonists: luciferase qHTS assay (AID 1645841; active = well fitted curve in the direction sought with a large enough effect in the repeat runs; an effect the other way counts as inactive or inconclusive; note: nearly all actives have a fitted effect of over 45% in size)
Chain of Cytochrome P450 3A4 (Homo sapiens) (P08684 whole entry, looked up): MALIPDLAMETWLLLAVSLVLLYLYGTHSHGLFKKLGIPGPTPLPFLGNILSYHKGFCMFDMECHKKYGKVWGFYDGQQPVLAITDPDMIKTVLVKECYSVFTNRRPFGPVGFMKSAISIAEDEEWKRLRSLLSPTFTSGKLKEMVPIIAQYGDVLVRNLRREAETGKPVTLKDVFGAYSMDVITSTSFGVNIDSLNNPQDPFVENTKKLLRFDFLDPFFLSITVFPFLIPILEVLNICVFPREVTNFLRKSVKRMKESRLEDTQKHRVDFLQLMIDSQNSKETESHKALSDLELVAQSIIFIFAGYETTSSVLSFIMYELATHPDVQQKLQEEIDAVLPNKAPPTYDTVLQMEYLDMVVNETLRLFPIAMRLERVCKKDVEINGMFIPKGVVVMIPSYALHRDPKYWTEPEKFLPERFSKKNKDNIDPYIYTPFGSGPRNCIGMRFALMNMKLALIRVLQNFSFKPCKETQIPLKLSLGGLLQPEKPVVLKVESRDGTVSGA
Outline: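 Luminescent CYP3A4 activity readout: compounds plus enzyme-substrate mix 10 min at room temperature, reaction started with NADPH regenerating system for 1 h, stopped with detection reagent, read after 20 min. Ketoconazole served as control.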

[7] = biological target: Cytochrome P450 2D6 (Homo sapiens) (UniProt P10635); experiment: Cytochrome P450 family 2 subfamily D member 6 (CYP2D6) small molecule antagonists: luciferase biochemical (cell-free) qHTS assay (AID 1645840; active = well fitted curve in the direction sought with a large enough effect in the repeat runs; an effect the other way counts as inactive or inconclusive; note: series mostly up to about 57 µM; nearly all actives have a fitted effect of over 55% in size)
Chain of Cytochrome P450 2D6 (Homo sapiens) (P10635 whole entry, looked up): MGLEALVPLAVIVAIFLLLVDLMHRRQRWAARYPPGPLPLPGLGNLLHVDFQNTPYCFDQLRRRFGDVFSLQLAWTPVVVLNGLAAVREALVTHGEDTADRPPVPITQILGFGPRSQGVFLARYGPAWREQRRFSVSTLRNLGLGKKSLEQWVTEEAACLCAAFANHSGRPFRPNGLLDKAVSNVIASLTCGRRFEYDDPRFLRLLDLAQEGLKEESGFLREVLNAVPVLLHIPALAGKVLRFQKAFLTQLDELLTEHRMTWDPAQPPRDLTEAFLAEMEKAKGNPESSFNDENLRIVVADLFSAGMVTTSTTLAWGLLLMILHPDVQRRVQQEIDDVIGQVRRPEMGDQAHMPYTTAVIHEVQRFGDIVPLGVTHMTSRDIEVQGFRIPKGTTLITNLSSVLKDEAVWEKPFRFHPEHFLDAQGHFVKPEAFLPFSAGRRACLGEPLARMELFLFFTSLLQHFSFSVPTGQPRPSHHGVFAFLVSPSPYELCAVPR
Outline: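 P450-Glo CYP2D6 system: proluciferin substrate converted by enzyme to luciferin, read by luminescence proportional to activity. Enzyme-substrate mix with compound 10 min at room temperature, then NADPH regeneration 1 h before detection reagent.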

For `CCN(c1ccccc1)c1cc(NC)[n+](C)c(C)n1`, the outcome [1] was “inactive”, the Potency [2] was “inactive” and the Potency [3] was “inactive”.

In the case of `Cc1cc2c(F)c(Oc3ncnn4cc(OC[C@@H](C)O)c(C)c34)ccc2[nH]1`, the outcome [1] is reported as “inactive”, the Potency [2] is reported as “inactive” and the Potency [3] is reported as 2.63 µM (active).

In the case of `Cn1cc(-c2ccc3nnc(C(F)(F)c4ccc5ncccc5c4)n3n2)cn1`, the outcome [1] is reported as “inactive”, the Potency [2] is reported as 14.9 µM (active) and the Potency [4] is reported as 3.01 µM (active).

For `CCn1c(-c2nonc2N)nc2c(C#CC(C)(C)O)ncc(OC[C@H]3CCCNC3)c21`, the outcome [1] was “inactive”, the Potency [2] was “inactive” and the Potency [3] was 1.32 µM (active). The Potency [5] was 1.18 µM (active).

In the case of `Cc1ccnc(NS(=O)(=O)c2ccc(NC(=O)Nc3ccc(S(=O)(=O)Nc4nccc(C)n4)cc3)cc2)n1`, the outcome [1] is reported as “inactive”, the Potency [2] is reported as “inactive” and the Potency [3] is reported as “inactive”.

For `COc1ccc2c3n(c(=NC(=O)c4cccnc4)nc2c1OC)CCN3`, the outcome [1] was “inactive”, the Potency [2] was “inactive” and the Potency [3] was 0.166 µM (active).

In the case of `CNCc1ccc(-c2[nH]c3cc(F)cc4c3c2CCNC4=O)cc1`, the outcome [1] is reported as “inactive”, the Potency [2] is reported as “inactive” and the Potency [6] is reported as “inactive”. For the same compound, the Potency [4] was 6.01 µM (active), the Potency [3] was 16.3 µM (active) and 11.8 µM (active) and the Potency [5] was 7.28 µM (active) and 7.42 µM (active).

With `Nc1nc2[nH]cc(CCc3ccc(C(=O)N[C@@H](CCC(=O)O)C(=O)O)cc3)c2c(=O)[nH]1` the outcome [1] was “inactive”, the Potency [2] was “inactive” and the Potency [3] was 0.296 µM (active). For the same compound, the Potency [5] was 0.296 µM (active).

For `C/C(=C\C(=O)Nc1ccccc1C(=O)O)c1ccc2ccccc2c1`, the Potency [7] was “inactive” and the Potency [3] was 20.9 µM (active).

In the case of `CCOC(=O)C1=C[C@@]2(CC)CCCN3CCc4c(n1c1ccccc41)[C@H]32`, the Potency [2] is reported as “inactive”.

With `CNC(=O)c1ccc(N2C(=S)N(c3ccc(C#N)c(C(F)(F)F)c3)C(=O)C2(C)C)cc1F` the outcome [1] was “inactive”, the Potency [2] was “inactive” and the Potency [3] was “inactive”. The Potency [5] was “inactive”.

With `COc1cc(Nc2ncc3c(n2)-c2ccc(Cl)cc2C(c2c(F)cccc2OC)=NC3)ccc1C(=O)O` the outcome [1] was “inactive”, the Potency [4] was “inactive” and the Potency [3] was 115 nM (active) and 20.5 nM (active) and 66.1 nM (active).

In the case of `Cc1cc([C@@H](C)Nc2ccccc2C(=O)O)c2nc(N3CCOCC3)cc(=O)n2c1`, the outcome [1] is reported as “inactive”, the Potency [2] is reported as “inactive” and the Potency [3] is reported as 2.24 µM (active) and 1.86 µM (active). The Potency [5] was 2.51 µM (active) and 1.66 µM (active).

For `CCN(CCCO)CCCOc1ccc2c(Nc3cc(CC(=O)Nc4cccc(F)c4)[nH]n3)ncnc2c1`, the Potency [6] was “inactive”.

For `O=C(C1CC1)N1CC[C@@H](Cn2c(-c3ccc(-c4ccc5occc5c4)cc3)nc3cnccc32)C1`, the outcome [1] was “inactive”, the Potency [2] was “inactive” and the Potency [3] was 18.6 µM (active). The Potency [5] was 16.6 µM (active).

For `CC(C)c1onc(-c2c(Cl)cccc2Cl)c1COc1ccc(/C=C/c2cccc(C(=O)O)c2)c(Cl)c1`, the Potency [2] was “inactive”, the Potency [3] was “inactive” and the Potency [5] was “inactive”.

For `O=C1[C@H](Cc2ccc(O)cc2)N2C(=O)CCN(C(=O)NCc3ccccc3)[C@H]2CN1Cc1cccc2ccccc12`, the outcome [1] was “inactive”, the Potency [2] was “inactive” and the Potency [3] was 3.72 µM (active). For the same compound, the Potency [5] was 3.72 µM (active).

For `CCC(C)(C)C(=O)O[C@H]1C[C@@H](C)C=C2C=C[C@H](C)[C@H](CC[C@@H]3C[C@@H](O)CC(=O)O3)[C@H]21`, the Potency [2] was “inactive”, the Potency [3] was 8.33 µM (active) and the Potency [5] was 8.33 µM (active).
